Hit rate of the full screen: of about 16,000 compounds, about 5,700 (36%) were called active. Another 24% or so got no clear call; they are omitted. The list shows a part of the results. Unmarked numbers belong to inactive results. The call rests on the fitted dose curve; in most records, active means well fitted curve in the direction sought with a large enough effect; inconclusive means small, poorly fitted or top-dose-only effect, or effect the other way; inactive means no such curve, though single readings can be large or run the other way.
target: Cytochrome P450 1A2 (Homo sapiens) (UniProt P05177); assay: Cytochrome panel assay with activity outcomes; settings: recombinant CYP, pro-luciferin dealkylation, luminescence, p450-cyp1a2; series mostly up to 57.1 µM; activity, negative = inhibition: at the top concentration
Sequence (P05177 whole entry, looked up): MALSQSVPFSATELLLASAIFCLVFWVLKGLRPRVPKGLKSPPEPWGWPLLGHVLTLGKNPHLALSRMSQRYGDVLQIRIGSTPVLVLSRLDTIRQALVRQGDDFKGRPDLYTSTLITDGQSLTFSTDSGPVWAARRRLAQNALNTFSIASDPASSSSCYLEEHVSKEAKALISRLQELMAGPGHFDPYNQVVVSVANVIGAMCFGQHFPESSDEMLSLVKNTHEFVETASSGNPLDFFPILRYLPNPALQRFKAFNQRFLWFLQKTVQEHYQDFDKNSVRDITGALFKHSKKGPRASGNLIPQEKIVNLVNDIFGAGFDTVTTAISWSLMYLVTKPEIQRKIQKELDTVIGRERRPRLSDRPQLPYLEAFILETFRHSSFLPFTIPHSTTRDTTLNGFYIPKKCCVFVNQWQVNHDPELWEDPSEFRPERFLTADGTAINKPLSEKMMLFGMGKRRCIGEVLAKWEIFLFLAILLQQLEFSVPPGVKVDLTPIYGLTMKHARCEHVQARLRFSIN
On the % scale 0 is the no-effect control and ±100 the full control effect.

| Structure (SMILES) | AC50 | activity, negative = inhibition |
| --- | --- | --- |
| CSc1ncnc2c1ncn2[C@@H]1O[C@@H](CO)[C@H](O)O[C@@H]1O |  | -5.22% [at 2.29 µM] |
| CCOc1ccc(-c2nn(-c3ccccc3)cc2/C=C(\C#N)S(=O)(=O)c2ccccc2)cc1C | 1 µM (active) |  |
| CNCCNS(=O)(=O)c1cccc2cnccc12 |  | -3.93% |
| COc1ccc(NC(C)=O)cc1NC(=O)CN1CCN(C2c3ccccc3-c3ccccc32)CC1 | 28.2 µM (active) |  |
| COc1cc(/C=N/NC(=O)c2cccc([N+](=O)[O-])c2)ccc1OCc1ccc(C)cc1 |  | -24.6% |
| Nc1c(-c2cccs2)cnn1-c1nc(-c2ccc(Cl)cc2Cl)cs1 | 1.26 µM (active) |  |
| Cc1ccc(C)c2sc(NC(=O)c3ccc(N4CCCCC4)c([N+](=O)[O-])c3)nc12 |  | 0.997% |
| NC(=O)C1(N2CCCCC2)CCN(C(=O)c2ccc(-n3cnnn3)cc2)CC1 |  | -6.42% |
| CC1=CC(=O)CC(C)(C)[C@]1(O)/C=C\C(C)=C\C(=O)O |  | -7.1% [at 11.4 µM] |
| COC(=O)c1cccc(NC(=O)CCCOc2ccccc2)c1 | 0.891 µM (active) |  |
| COC(=O)[C@@]1(Cc2ccccc2)[C@H]2c3cc(C(=O)N4CCCC4)n(CC4CC4)c3C[C@H]2CN1C(=O)c1ccccc1 |  | -17.5% |
| Cc1nc2cnc(N3CCOCC3)nc2n(C)c1=O | 6.31 µM (active) |  |
| Cc1ccc(C)c(CN2C(=O)C3CCCN3c3ccc(C#N)cc32)c1 (configuration not stated) | 12.6 µM (active) |  |
| CCNc1ncc2nc(-c3ccccc3)c(=O)n(Cc3cccs3)c2n1 | 0.316 µM (active) |  |
| NCC(=O)Nc1ccc(Cl)cc1C(=O)c1ccc[nH]1 | 3.16 µM (active) |  |
| CC1=NCC[N@@+]1(CCc1ccccc1)Cc1ccccc1 |  | -17.6% [at 11.4 µM] |
| COc1ccc2c(c1OC)C(=O)OC2Nc1ncccc1C (configuration not stated) |  | -10.2% |
| CC(O)(P(=O)(O)O)P(=O)(O)O |  | -0.0229% [at 25.6 µM] |
| CC(C)(N=NC(C)(C)C(=N)N)C(=N)N |  | -4.86% [at 11.4 µM] |
| CC(=O)c1cc(NC(=O)c2cccc(C(F)(F)F)c2)c(=O)oc1/C=C/N(C)C |  | 3.96% |
| O=[N+]([O-])c1ccc(-c2cnc(SCc3ccccc3Cl)[nH]2)cc1 | 6.31 µM (active) |  |
| c1ccc2cc(NCNc3ccc4ccccc4c3)ccc2c1 | 0.631 µM (active) |  |
| O=C(CCc1ccccc1)NNC(=O)C1CCCCC1 |  | -5.87% |
| O=C(c1cccc(F)c1)N1CCC2(CC1)CN(Cc1ccccc1)C2 |  | -5.98% |
| COc1cccc(-c2ccc3ncnc(NCc4cccs4)c3c2)c1 | 0.501 µM (active) |  |
| Nc1nccc(Nc2ccc(S(N)(=O)=O)cc2)n1 |  | -8.04% [at 11.4 µM] |
| Cc1ccc(-n2nc3ccc(NC(=O)c4ccc5c(c4)OCO5)cc3n2)cc1 |  | -26.7% |

From PubChem BioAssay AID1851 (National Center for Advancing Translational Sciences (NCATS), 2009)
